# An excerpt weighted towards active compounds, which were near 16% of everything screened.
# DT40 TDP1 no CPT = qHTS for Inhibitors of human tyrosyl-DNA phosphodiesterase 1 (TDP1): qHTS in cells in absence of CPT | DT40 Tdp1-/- hTDP1 cells, no CPT, ATP luminescence, 48 h | Potency, µM (doses to about 46.2 µM), for inactives: at the top dose activity change, negative = growth inhibition, hits mostly inhibitors | 15% of 420,000 active; further: potency means the concentration at half of the fitted maximal effect; on the % scale 0 is the no-effect control and ±100 the full control effect; nearly all actives have a fitted effect of over 55% in size
#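 Cells were dispensed at 400 per well, compounds added by pin tool, plates incubated ≥48 hr at 37 °C, then CellTiter-Glo added for 30 min at room temperature before luminescence reading. Line: DT40 Tdp1-/- complemented with hTDP1; camptothecin omitted.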
# TDP1 cell CPT = qHTS for Inhibitors of human tyrosyl-DNA phosphodiesterase 1 (TDP1): qHTS in cells in presence of CPT | Potency, µM (series often up to 46.2 µM), for the others: at the top dose activity change, negative = growth inhibition, actives largely listed as inhibitors | 12% of 420,000 active | AID 686979, 2013 | chicken DT40 Tdp1-/-;hTDP1 cells + 20 nM CPT, ATP luminescence, 48 h; further: potency means the concentration at half of the fitted maximal effect; on the % scale 0 is the no-effect control and ±100 the full control effect; nearly all actives have a fitted effect of over 55% in size
#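 Chicken DT40 Tdp1-/- cells complemented with human TDP1, 400 cells/well, exposed to compounds plus 20 nM camptothecin for at least 48 h at 37 C; viability read as ATP content by CellTiter-Glo luminescence.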
# miR-21 act = qHTS Assay for Modulators of miRNAs and/orActivators of miR-21; HeLa miR-21 FLuc reporter, luciferase, 48 h; Potency, µM (titrated, usually from 38.3 µM), inactives show top-dose activity change, positive = activation, hits mostly activators; 340,000 tested, under 10 active; AID 2288, 2010;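 further: % of control where 0% means no effect; miR-21 action dims this reporter so a rising signal means less miR-21 action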
#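 HeLa cells stably expressing CMV-driven firefly luciferase with a downstream miR-21 binding sequence, endogenously expressing miR-21, were treated with titrations (up to about 40uM final) for 48 hours at 37 degree Celsius. Luciferase luminescence was read after lysis.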
# TDP1 block = qHTS Assay for Inhibitors of Tyrosyl-DNA Phosphodiesterase (TDP1); AID 485290, 2010; Tyrosyl-DNA phosphodiesterase 1 (Homo sapiens), Q9NUW8; 0.28% of 350,000 active; recombinant TDP1, AlphaScreen DNA substrate cleavage; Potency, µM (top dose mostly 130 µM), without a hit: at the top dose activity change, negative = inhibition, actives largely listed as inhibitors; further: potency means the concentration at half of the fitted maximal effect; on the % scale 0 is the no-effect control and ±100 the full control effect; nearly all actives have a fitted effect of over 40% in size
# Target sequence (Q9NUW8 whole entry, looked up): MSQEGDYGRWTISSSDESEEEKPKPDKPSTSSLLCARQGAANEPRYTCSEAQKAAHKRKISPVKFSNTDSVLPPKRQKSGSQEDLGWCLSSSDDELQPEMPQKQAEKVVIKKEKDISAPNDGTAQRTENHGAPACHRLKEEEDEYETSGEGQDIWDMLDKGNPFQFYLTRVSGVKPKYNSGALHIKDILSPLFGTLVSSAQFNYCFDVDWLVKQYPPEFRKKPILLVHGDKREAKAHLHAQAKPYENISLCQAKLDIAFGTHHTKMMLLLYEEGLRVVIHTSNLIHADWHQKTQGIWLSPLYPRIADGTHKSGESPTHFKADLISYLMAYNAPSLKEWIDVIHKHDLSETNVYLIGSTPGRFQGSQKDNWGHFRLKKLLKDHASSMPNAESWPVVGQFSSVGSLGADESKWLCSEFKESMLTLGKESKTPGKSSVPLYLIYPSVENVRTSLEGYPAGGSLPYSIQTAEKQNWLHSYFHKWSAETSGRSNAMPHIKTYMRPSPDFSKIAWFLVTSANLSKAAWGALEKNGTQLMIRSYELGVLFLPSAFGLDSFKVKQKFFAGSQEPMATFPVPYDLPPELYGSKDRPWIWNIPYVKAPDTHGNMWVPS
#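 Here, a 5' biotin and 3' phosphotyrosine-FITC DNA oligonucleotide reports Tdp1 activity: intact substrate bridges AlphaScreen beads, while cleavage leaves a 3' phosphate and drops signal. All incubations at room temperature.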
# uPA generation = qHTS for Inhibitors of Cell Surface uPA Generation; cell surface uPA generation assay, qHTS; Potency, µM (series often up to 38.3 µM), for inactives: at the highest dose activity change, negative = inhibition, actives largely listed as inhibitors; 0.31% of 330,000 active; active means well fitted inhibition curve with a large enough effect; inconclusive means small, poorly fitted or top-dose-only effect; inactive means no such curve, though single readings can be large or run the other way; tested in mouse RAW 264.7 cells; further: potency means the concentration at half of the fitted maximal effect; on the % scale 0 is the no-effect control and ±100 the full control effect; nearly all actives have a fitted effect of over 55% in size
# * marks the source's active call; other numbers are inactive results; ? = inconclusive; / = no result given. Unless noted, the call rests on the fitted dose curve; in most records, active means well fitted curve in the direction sought with a large enough effect; inconclusive means small, poorly fitted or top-dose-only effect, or another doubt; inactive means no such curve, though single readings can be large; an effect the other way counts as inactive or inconclusive.
SMILES,DT40 TDP1 no CPT,TDP1 cell CPT,miR-21 act,TDP1 block,uPA generation
FC(F)(F)c1ccc(-c2noc(-c3ccccc3Br)n2)cc1,?,16µM*,-29%,5%,/
COc1cc(C(=O)NCCc2csc(-c3ccc(Cl)cc3)n2)cc(OC)c1OC,21µM*,?,18%,2%,/
O=C(Nc1nnc(S(=O)(=O)N2CCCc3ccccc32)s1)c1cccc(Cl)c1,18µM*,?,0%,4%,/
c1ccc(CNCCCn2cnc3c(OCc4ccccc4)ncnc32)cc1,23µM*,29µM*,/,/,4%
O=C(C1CCCCC1)N(Cc1cccnc1)c1nc2ccc(Cl)cc2s1,?,?,2%,5%,/
Cc1sc(-n2c(C)cc(/C=C3\SC(=S)NC3=O)c2C)c(C#N)c1C,-28%,?,-20%,6%,-12%
COc1cc(OC)nc(Nc2nc(CN)cs2)n1,?,-30%,/,/,/
Cc1cc(C)n(Cc2ccc(NC(=O)c3nn(C)cc3[N+](=O)[O-])cc2)n1,2%,-3%,-8%,0%,12%
Cc1ccc(NC(=O)CCn2cnc3onc(-c4ccc(F)cc4)c3c2=O)c(Br)c1,-13%,-13%,1%,4%,/
COc1ccccc1C(=O)NC1CCCCCCC1,?,-16%,-53%,2%,-1%
Cc1cccc(C)c1NC(=O)Cn1c(=O)c2cccn2c2ccccc21,-9%,?,0%,-6%,3%
Cc1cccc(C(=O)Nc2ccc3oc(-c4ccncc4)nc3c2)c1,12µM*,21µM*,8%,/,/
NC(=O)CN1CCOCCOCCN(CC(N)=O)CCOCC1,-6%,-11%,-1%,9%,5%
COc1ccc(-c2nc3ccc(NS(=O)(=O)c4ccccc4)cc3o2)cc1,-105%,?,3%,-3%,/
CCN1C(=O)[C@H]2[C@@H](c3ccc(-c4ccccc4)cc3)N3CCC[C@@]3(C(=O)OC)[C@H]2C1=O,18µM*,?,/,-1%,-4%
Cc1ccc(C(=O)NC(=S)Nc2cccc(NC(=O)c3ccccc3)c2)cc1[N+](=O)[O-],16µM*,?,-17%,3%,3%
Fc1ccc(Nc2nc(SCc3cccc(F)c3)nc3ccccc23)cc1,16µM*,15µM*,13%,-8%,/
Cn1cnc([N+](=O)[O-])c1SCCO,-20%,?,-1%,4%,3%
COc1ccc(Oc2c(Cl)cnn(-c3ccc(Cl)c(Cl)c3)c2=O)cc1,?,?,0%,0%,-10%
Cn1cc(-c2nc3cnc(N4CCNCC4)nc3n(C)c2=O)c2ccccc21,5.8µM*,5.2µM*,/,/,/
CCOC(=O)c1ccc(NC(=O)CCc2nc(-c3ccc(C)cc3)no2)cc1,21µM*,?,12%,1%,/
CCc1nnc(NC(=O)c2cc(-c3ccc(C)o3)nc3ccccc23)s1,?,?,/,4%,-1%
C1=C(c2ccccc2)Nc2ccccc2N=C1c1ccccc1,?,?,-26%,8%,-8%
c1ccc(-c2nc3ccccc3o2)nc1,-21%,-2%,-33%,6%,0%
COc1cc(/C=N/NC2=NS(=O)(=O)c3ccccc32)ccc1OC(C)=O,?,?,1%,/,2%
SMILES,DT40 TDP1 no CPT,TDP1 cell CPT,miR-21 act,TDP1 block,uPA generation
CN(CCC1CCOCC1)C(=O)c1cc(COc2c(F)cccc2F)on1,1%,?,-31%,5%,-7%
CN(C)CC/C=C1\c2cc(Cl)ccc2Sc2cc(F)c(F)cc21,23µM*,?,/,/,-18%
CCC(=O)N1CCc2cc(S(=O)(=O)NC(CC(C)C)C(=O)Nc3cccc(C)c3C)ccc21 (stereo not given),-20%,-20%,-4%,2%,/
Cc1ccccc1NC(=S)NC(NC(=O)c1ccccc1C)C(Cl)(Cl)Cl (stereo not given),21µM*,?,30%,-6%,6%
O=C(NC(=S)Nc1ccccc1N1CCCCC1)c1ccccc1,26µM*,?,3%,6%,-2%
O=C(Nc1ccc2c(c1)OCCO2)C(c1ccccc1F)n1c(=O)c(-c2cc3ccccc3[nH]2)nc2ccccc21 (stereo not given),18µM*,15µM*,/,/,/
CC(C)c1nc2ccc(C(=O)NCc3ccc(N(C)C)cc3)cc2o1,-14%,12%,0%,2%,/
Cc1nn2c(NCCN3CCOCC3)c3c(nc2c1-c1ccccc1)CCCC3,5.8µM*,2.6µM*,2%,/,-2%
O=C(COc1ccccc1)N1N=C(c2cccnc2)CC1(O)C(F)(F)F (stereo not given),-30%,-5%,-16%,-8%,3%
O=C(NCCN1CCCC1)C(c1ccccc1)c1ccccc1,19%,2%,-5%,/,-1%
Cc1ccc(-c2noc(CCCC(=O)NC3CCCCC3)n2)cc1,13µM*,?,10%,/,/
CC(C)C1C(=O)N(Cc2cn(CCC3OCCCO3)nn2)CCS(=O)(=O)N1Cc1ccc(-c2ccc(Cl)nc2)cc1 (stereo not given),23µM*,?,/,/,/
C/C=C(/C)C(=O)O[C@@H]1c2c(ccc3ccc(=O)oc23)O[C@@H]1C(C)(C)OC(=O)/C(C)=C\C,16µM*,?,15%,-5%,?
S=C(NCCc1cccc(Cl)c1)NC1CCCCC1,21µM*,?,-59%,0%,4%
CC1CCCCC1NC(=O)Cn1c(=O)oc2cc(S(=O)(=O)N3CCCC3)ccc21 (stereo not given),?,?,3%,/,-1%
Cc1cccc(C)c1NC(=S)NC(C)CCc1ccccc1 (stereo not given),16µM*,?,20%,3%,-3%
O=C(NC1CCCCC1)c1cc2nc(-c3ccco3)cc(C(F)(F)F)n2n1,18µM*,21µM*,-13%,5%,5%
CCc1ccc(-n2c(SCc3cccc(F)c3)nc3[nH]ncc3c2=O)cc1,16µM*,21µM*,5%,9%,/
COc1cc(NC2c3ccccc3C(=O)N2Cc2ccccc2Cl)cc(OC)c1OC (stereo not given),-28%,-18%,-1%,1%,3%
Cc1cccc(Nc2ncc3c(n2)CC(c2ccco2)CC3=O)c1 (stereo not given),21µM*,?,-19%,-5%,3%
COC(=O)c1ccccc1NC(=O)Cn1c(=O)n(CCCC(=O)NCc2ccccc2Cl)c(=O)c2ccccc21,?,?,-6%,2%,/
Cc1nc2ccccc2c(=O)n1/N=C/c1ccccc1Cl,-24%,-6%,-65%,/,-9%
